This is one part of a sample in which hits are shown more often than they occur.
Gal4-VP16 FLuc – counter-screen for ROR gamma inhibitors: Gal4-VP16 reporter; Potency, µM (highest dose often 53.6 µM), for inactives: top-dose activity, negative = inhibition, most hits filed as inhibitors; hit rate 3.5% among 310,000; Drosophila S2 Gal4-VP16 UAS-luciferase, luminescence, 20 h;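 note: Gal4-VP16 expression switched on by copper sulfate through the metallothionein promoter; potency is the fitted concentration of half-maximal effect; % is set by controls: 0 for no effect and ±100 for the full control effect; nearly all actives have a fitted effect of over 50% in size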
a7 integrin act – activators of alpha7 integrin expression for muscular dystrophy; alpha7betagal myoblasts, beta-gal FDG fluorescence, 48 h; Potency, µM (top dose mostly 38.3 µM), for inactives: at the top dose activation, usual class: activators; hit rate 0.064% among 350,000; AID 624291;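 note: potency is the fitted concentration of half-maximal effect; 100% = response of the positive control SU9516; nearly all actives have a fitted effect of over 60% in size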
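Alpha7betagal+/- myoblasts (passage 13) were plated 16-24 hr, then exposed to compounds (1:260 dilution of DMSO stock) for 48 hours at 37C. After MPER lysis, β-galactosidase reporter activity was read as FDG fluorescence (ex 480/em 540) after 30 minutes.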
ERG Ets-DNA blk – blocks human ERG Ets domain binding to DNA; hit rate 0.028% among 370,000; P11308; Potency, µM (doses to about 76.9 µM), for inactives: at the top dose FP activity, negative = inhibition, usual class: inhibitors; fluorescence polarization, His-ERG Ets domain / labelled DNA; active = well fitted inhibition curve with a large enough effect in the polarisation, with a control signal flat; inconclusive = small, poorly fitted or top-dose-only effect, or effect the other way, or a change in a side signal; inactive = no such curve, though single readings can be large or run the other way; the % refers to the polarisation;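 note: polarization taken with two DNA probes labelled with fluorescein and Texas red; potency is the fitted concentration of half-maximal effect; % of control where 0% means no effect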
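His-tagged ERG Ets domain (1 uM in the protein solution; 300mM KCl, 50mM Tris-HCl, 1mM EDTA, 1mM DTT, pH 7.5) received compound, then a probe mix of 5 nM fluorescein-DNA and 100nM Texas-615-DNA. Fluorescence polarization was read for both dyes.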
Giardia killer – Giardia lamblia killing. Giardia lamblia trophozoite viability. activity change, % at 7.66 µM, hits read low. hit rate 0.15% among 340,000; in the data active = activity change below about -80%; inconclusive = between about -30% and that limit;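 note: parasites exposed to compound for two days anaerobically before the ATP read; % is set by controls: 0 for no effect and ±100 for the full control effect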
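Anaerobic 48 hrs incubation at 37 deg C of 100 trophozoites/well with test compounds; ATPLite 1-Step luminescence, 15-30 min RT, reports cellular ATP as viability.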
RORg inh – inhibitors of mouse ROR gamma transcriptional activity | Potency, µM (series often up to 53.6 µM), for inactives: at the top dose activity change, negative = inhibition, hits mostly inhibitors | hit rate 5.4% among 310,000 | Drosophila S2 Gal4-RORgamma UAS-luciferase reporter, 20 h; note: potency is the fitted concentration of half-maximal effect; % is set by controls: 0 for no effect and ±100 for the full control effect; nearly all actives have a fitted effect of over 60% in size
Target sequence (P51450 whole entry, looked up, the tested form may be a part): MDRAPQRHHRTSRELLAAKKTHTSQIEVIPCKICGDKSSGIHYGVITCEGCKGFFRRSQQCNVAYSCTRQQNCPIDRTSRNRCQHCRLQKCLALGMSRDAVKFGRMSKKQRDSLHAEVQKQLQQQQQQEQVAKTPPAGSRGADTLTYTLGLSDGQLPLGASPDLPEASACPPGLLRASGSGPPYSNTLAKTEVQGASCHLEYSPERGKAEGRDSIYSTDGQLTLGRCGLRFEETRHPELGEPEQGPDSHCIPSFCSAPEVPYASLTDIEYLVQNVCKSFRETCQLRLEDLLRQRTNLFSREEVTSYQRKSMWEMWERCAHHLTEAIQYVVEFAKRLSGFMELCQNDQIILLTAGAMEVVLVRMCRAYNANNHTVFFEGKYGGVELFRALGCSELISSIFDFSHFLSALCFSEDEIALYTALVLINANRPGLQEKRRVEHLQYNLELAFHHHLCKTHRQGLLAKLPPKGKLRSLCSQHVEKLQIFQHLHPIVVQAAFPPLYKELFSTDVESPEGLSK
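ROR gamma transcriptional activity was tracked as Gal4-UAS luciferase output in stably transfected Drosophila Schneider cells, with compound added 1 hr before 700 uM copper sulfate induction and a 20 hr ambient-temperature incubation.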
* hit, by the source's call; ? = inconclusive; · = no result given; [ ] = another dose, or the depositor's remark. Unless noted, calls come from the whole dose curve; as a rule, active = well fitted curve in the direction sought with a large enough effect; inconclusive = small, poorly fitted or top-dose-only effect, or another doubt; inactive = no such curve, though single readings can be large; an effect the other way counts as inactive or inconclusive.

SMILES	Gal4-VP16 FLuc	a7 integrin act	ERG Ets-DNA blk	Giardia killer	RORg inh
CCN1C(C)=C(C(=O)OC)C(c2ccccc2)N2C(=O)[C@@]3(C(=O)OC)O[C@@]12C1C(=O)N(C)C(=O)C13 (stereo partly drawn)	-4.3%[10 µM]	·	·	·	-6.5%[10 µM]
Cc1noc2ncnc(NCc3cccc(Cl)c3)c12	·	·	0.7%	·	·
Cc1nc(N/N=C/c2ccccn2)sc1C	0.501µM*	-34.6%	-6.9%	-14.9	0.112µM*
Cc1ccc(SCC(=O)OCC(=O)NC(C)c2ccc(F)cc2)cc1 (stereo not drawn)	·	0.0%	-7.6%	-11.1	·
CCOC(=O)c1[nH]c2ccc(OC)cc2c1NC(=S)N1CCN(c2cccc(C)c2C)CC1	?	-3.3%	-5.0%	-20.7	4.47µM*
CCCN(C(=O)c1nn(-c2ccc(OC)cc2)c(=O)c2c1c1ccccc1n2C)c1ccc(CC)cc1	·	·	6.8%	·	·
Oc1ccc(-c2cn3ccccc3n2)cc1O	-23.7%	-22.8%	10.4%	-8.2	-40.3%
COC(=O)[C@@]1(Cc2ccccc2)[C@H]2c3cc(C(=O)N4CCCC4)n(Cc4cccc5ccccc45)c3C[C@H]2CN1C(=O)c1ccccc1	-5.3%	·	·	·	12.3%
O=[N+]([O-])c1cccc(-c2ccc(/C=N/n3c(-c4ccccc4)n[nH]c3=S)o2)c1	10µM*	9.3%	0.7%	-10.2	-26.8%
Cc1cc(C)c(OCC(=O)Nc2nnc(-c3ccco3)o2)c(C)c1	?	4.2%	-13.7%	4.8	12.6µM*
COc1cc2cc(c1Cl)N(C)C(=O)CC(OC(=O)C(C)N(C)C(C)=O)C1(C)OC1C(C)C1CC(O)(NC(=O)O1)C(OC)C=CC=C(C)C2 (stereo not drawn)	·	-6.0%	-18.7%	?	·
CCN1/C(=C\C(=S)Nc2ccccc2)Sc2ccccc21	?	-34.0%	6.1%	-14.4	3.98µM*
CCOc1ccc(OCCn2c(=S)[nH]c3c(N)ncnc32)cc1	4.2%	17.1%	-3.0%	4.3	2.51µM*
CCOc1ccc(C(=O)NCCc2ccc3c(c2)OCCO3)cc1	-5.2%	-47.3%	-11.0%	0.9	?
Nc1nc2ccccc2n1/N=C/c1ccc2c(c1)OCO2	?	0.1%	-7.5%[15.4 µM]	-2.5	10µM*
Cn1cccc1/C=N/NC(=O)c1cccc(OC(F)(F)C(F)F)c1	?	-2.9%	-16.3%	-8.6	10µM*
O=C(N/N=C/c1cc(Cl)ccc1O)c1ccccc1Br	1.26µM*	-32.8%	-7.1%	13.3	0.708µM*
CCOC(=O)N1CCN(C(=S)NC(=O)c2ccc(Br)cc2)CC1	1.26µM*	-8.0%	-7.7%	1.1	0.562µM*
O=C(CCN1C(=O)/C(=C\c2cccs2)SC1=S)NC1=NCCS1	?	-19.1%	15.3%	24.0	?
COc1cccc(N=c2oc3ccccc3cc2-c2nc3ccccc3[nH]2)c1	?	13.1%	5.0%	?	7.94µM*
O=C(NC(=S)NCCC1=CCCCC1)c1cccnc1	?	-11.2%	3.9%	-5.4	3.98µM*
O=C(Nc1cccnc1)C(Cc1ccccc1)n1cccc1 (stereo not drawn)	1.1%	-3.3%	5.4%	-6.8	1.5%
CC(C)Oc1ccc(C(=O)NC2=NCCS2)cc1	1.0%[10 µM]	-14.1%	-0.5%	-18.3	10µM*
Cc1ccc(S(=O)(=O)n2cc(-c3ccccc3)c(N)n2)cc1	0.3%	?	-2.1%	-17.2	20.6%
O=C1OCCC1Sc1nc2ccccc2c(=O)n1-c1ccc(F)cc1 (stereo not drawn)	-1.1%	0.8%	-8.3%	6.4	?
SMILES	Gal4-VP16 FLuc	a7 integrin act	ERG Ets-DNA blk	Giardia killer	RORg inh
O=C(NCc1ccccc1)c1cccnc1Sc1ccccc1	7.6%	-21.2%	14.0%	29.7	17.9%
Cc1c(C(=O)NC(=S)NCC(C)C)oc2ccccc12	?	12.0%	2.4%	0.5	-30.1%
CC1(C)c2ssc(=S)c2-c2ccccc2N1C(=O)CSC1=NCCS1	0.0%	-14.2%	-0.8%	-10.2	11.2µM*
O=C(NNC1=Nc2cccc3cccc1c23)c1ccc(Br)cc1	2µM*	-34.9%	-4.4%	1.1	0.708µM*
O=C(N/N=C/c1cccc([N+](=O)[O-])c1O)C(O)(c1ccccc1)c1ccccc1	1.26µM*	-17.9%	10.9%	-25.2	0.708µM*
CCN(c1ccccc1)S(=O)(=O)c1ccc(NC(=S)NC(=O)c2ccc(Br)o2)cc1	15.8µM*	-2.5%	0.2%	-14.2	4.47µM*
COc1ccccc1-c1nc(Nc2ccncc2)c2ccccc2n1	9.1%	·	·	·	-32.5%
COc1ccc(Cl)cc1C(=O)NNC(=S)NC(=O)c1ccc(F)c(F)c1	11.2µM*	-8.2%	27.7%	27.0	7.08µM*

Compound activity from PubChem BioAssay.
